A word on the Inhibition: it is the percentage by which the read-out fell short of the control. Lower therefore signals little suppression.

Molecules are shown by their SMILES.

The test system of this experiment is Plasmodium falciparum. Put plainly: GSK_TCMDC: Inhibition of Plasmodium falciparum 3D7 in whole red blood cells, using parasite LDH activity as an index of growth. Test compounds present at 2uM. The experiment is classed as functional.
For the compound `Cc1cc(N[C@@H](Cc2ccccc2)C(=O)NCCOc2ccccc2)nc(NCCOc2ccccc2)n1.O=C(O)C(F)(F)F`, the Inhibition was 98%.

Turning to `O=C(O)C(F)(F)F.OC1CCCN(Cc2ccc(-c3ccc(-c4nc5cc(F)ccc5[nH]4)s3)cc2)C1` (centres undefined), the Inhibition came out at 100%.

`CCOC(=O)c1ccc(N=C2SC(=Cc3cc(Br)ccc3O)C(=O)N2C)cc1` came in with an Inhibition of 99%.

The compound `CO/C(=C\C=C\c1cc2cc(Cl)c(Cl)cc2[nH]1)C(=O)Nc1ccc(NCCN(C)C)nc1.Cl` returned an Inhibition of 93%.

`CCc1c(C(=O)NC2CCC(N3CCC(c4ccccc4C)CC3)CC2)[nH]c2ccc(Br)cc12` (centres undefined) registered an Inhibition of 100%.

Consider `CC(C)C[C@H](Nc1ccnc(NCC2CCCCC2)n1)C(=O)NCCOc1ccccc1.O=C(O)C(F)(F)F`, for which the Inhibition was found to be 89%.

With `Cc1ccc(S(=O)(=O)n2nccc2-c2c(-c3ccc(Cl)cc3)noc2C)cc1`, the Inhibition is on record as 97%.

Regarding `CC(C)(C)OC(=O)NCc1ccc(Nc2nnc(-c3cccc(C(=O)NCc4cc(C(F)(F)F)cc(C(F)(F)F)c4)c3)o2)cc1`, the Inhibition is 90%.

For the compound `N#Cc1ccc2[nH]cc(CN3CCC4(CC3)CN(CCNCc3ccccc3)C(=O)O4)c2c1.O=C(O)C(F)(F)F`, the Inhibition stood at 100%.

For `c1ccc(COc2ccc(Nc3ncnc4cnc(-c5ccc(CNc6cccnc6)o5)cc34)cc2)cc1`, the Inhibition is listed as 96%.

`COc1cccc(C2CCN(CCN3CCC(CNC(=O)c4ccc(-c5ccc(C(F)(F)F)cc5)cc4)CC3)CC2)c1` returned an Inhibition of 100%.

Regarding `CN1CCN(c2ccc(-c3nc4ccc(OCc5cc(Cl)cc(Cl)c5)c(C(N)=O)c4[nH]3)cc2)CC1`, the Inhibition was 100%.

`O=C(/C=C/c1ccc(Cl)c(Cl)c1)NCCCCCN1CCCN(C(=O)Nc2cc(Cl)cc(Cl)c2)CC1` displayed an Inhibition of 96%.

Consider `N#Cc1ccc2c(c1)CN(C1CCC(NC(=O)/C=C/c3cc(C(F)(F)F)cc(C(F)(F)F)c3)CC1)CCC2` (centres undefined), for which the Inhibition worked out at 95%.

In turn, `Cc1ccc(C(=O)Cn2nc(-c3ccc(C)c(S(=O)(=O)N4CCCCC4)c3)ccc2=O)cc1` gave an Inhibition of 99%.

Take `CCCCCCN1CCC(NCc2cccc(-n3ccnc3)c2)CC1.O=C(O)C(F)(F)F`: the Inhibition turned out to be 100%.

The compound `Cl.FC(F)(F)c1ccc2c(NCCc3ccccc3)ccnc2c1` yielded an Inhibition of 87%.

Turning to `CC(C)(C)c1ccc(CNC(=O)c2ccc(-c3nc4ccc(Cl)cc4[nH]3)cc2)cc1`, the Inhibition amounted to 93%.

On to `CCNc1cc(C(=O)N[C@@H](Cc2ccccc2)[C@H](O)CNC2(CC)CCCCC2)cc(N2CCCCS2(=O)=O)c1.Cl`, for which the Inhibition is reported as 98%.

For `CCCC(=O)NC(c1cccs1)c1cc(Cl)c2cccnc2c1O` (centres undefined), the Inhibition worked out at 87%.

For `OC(CNc1ccnc(Nc2ccc(Cl)cc2)n1)c1ccccc1C(F)(F)F` (centres undefined), the Inhibition is reported as 98%.

Turning to `NC1CCN(Cc2cccc(-c3ccc(-c4nc5cc(F)ccc5[nH]4)cc3)c2)C1.O=C(O)C(F)(F)F` (centres undefined), the Inhibition worked out at 99%.

`O=C(/C=C/c1ccc(Cl)c(Cl)c1)NCCCCCN1CCC(C(=O)Nc2cccc(Cl)c2)CC1` displayed an Inhibition of 100%.

The compound `Cc1cccc2nc(-c3cccc(-c4ccc(NC(=O)C(C)CN5CCN(C)CC5)cc4)c3)[nH]c12` (centres undefined) returned an Inhibition of 99%.

Regarding `CC(Cc1ccc(CN2CCN(Cc3ccccc3)CC2)cc1)NCC(O)c1cccc(C(F)(F)F)c1.Cl` (centres undefined), the Inhibition is reported as 97%.

The compound `O=c1cc(NCC2(CNCc3cn(Cc4ccccc4)c4ccccc34)CCCCC2)[nH]c2ccccc12` came in with an Inhibition of 100%.

Regarding `COc1ccc(-c2ccc(NC(=O)c3cccc(C#N)c3)cc2)cc1CN1CCN(C)CC1.O=C(O)C(F)(F)F`, the Inhibition came out at 100%.

For `COc1cccc(-c2ccc(C(=O)NC3CCN(Cc4ccc(C(C)(C)C)cc4)CC3)s2)c1.O=C(O)C(F)(F)F`, the Inhibition is 85%.

Regarding `COc1ccc2nccc([C@@H](O)CN3CCC(NC(=O)C(=O)c4c[nH]c5c(C)cccc45)CC3)c2c1`, the Inhibition was 100%.

The compound `O=C(/C=C/c1ccc(C(F)(F)F)cc1)NCCCCCN1CCN(C(=O)Nc2ccc(Cl)c(Cl)c2)CC1` showed an Inhibition of 95%.

For `Br.CC1(C)NC(N)=NC(=N)N1OCCCSc1ccccc1`, the Inhibition is on record as 93%.

On to `CCCC(C)NC[C@@H](O)[C@H](Cc1ccccc1)NC(=O)c1cc(C2CCCC2)cc(N2CCCCS2(=O)=O)c1.Cl` (some centres undefined), for which the Inhibition is listed as 98%.

For `COCCOc1nc(N)nc2ncc(Cc3cc(OC)ccc3OC)c(C)c12`, the Inhibition is reported as 96%.

The compound `CCN(CC)CCOc1cc2c(cc1Br)-c1cc(Br)c(OCCN(CC)CC)cc1C2=NO.Cl` came in with an Inhibition of 100%.

In turn, `COc1ccc(-c2cccc(NC(=O)c3cccc(Cl)c3)c2)cc1CN1CCC(O)CC1.O=C(O)C(F)(F)F` came in with an Inhibition of 98%.

With `Cc1cccc2nc(-c3ccc(-c4ccc(CN5CCN(c6ccc(C#N)cn6)CC5)cc4)s3)[nH]c12.O=C(O)C(F)(F)F`, the Inhibition is on record as 98%.

For the compound `Cc1ccc(Oc2cnn(C)c(=O)c2Nc2cccc(C(=O)NCCc3ccccn3)c2)c(C)c1`, the Inhibition was 94%.

As to `CN1CCOc2ccc(Nc3nnc(-c4cccc(-c5cccnc5)c4)o3)cc2C1`, the Inhibition is recorded as 100%.

`CCCN(CCC)CCCOc1ccc(C(=O)c2c(-c3ccc(OCCCN(CCC)CCC)cc3)oc3ccc(Cl)cc23)cc1.Cl` came in with an Inhibition of 96%.

The values are drawn from ChEMBL document CHEMBL1157539, “Thousands of chemical starting points for antimalarial lead identification” (Nature, 2010).
